Data from PubChem BioAssay (NCI).
The panel holds about 83,000 compounds, 20% with a hit somewhere; the sample as a whole holds those more often.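 Method: cells in 96-well plates; compound added at one concentration; 48 h incubation; percent growth measured; values under 10 scored active.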 A number with no mark means an inactive call. Activity calls are given as the source filed them.

Assays:
Test in all cases: NCI-60 one-dose screen, 48 h (100 = growth as untreated, 0 = no growth, -100 = all killed)
Conditions in all cases: 10 µM unless noted
HCT-15 colon = test system: HCT-15 colon
HT29 colon = test system: HT29 colon
U251 CNS = test system: U251 CNS
PC-3 prostate = test system: PC-3 prostate
SK-MEL-5 melanoma = test system: SK-MEL-5 melanoma
UACC-62 melanoma = test system: UACC-62 melanoma
LOX IMVI melanoma = test system: LOX IMVI melanoma
SK-MEL-28 melanoma = test system: SK-MEL-28 melanoma
SK-MEL-2 melanoma = test system: SK-MEL-2 melanoma
SN12C renal = test system: SN12C renal
UO-31 renal = test system: UO-31 renal
TK-10 renal = test system: TK-10 renal
ACHN renal = test system: ACHN renal
CAKI-1 renal = test system: CAKI-1 renal
A498 renal = test system: A498 renal
CCRF-CEM leukemia = test system: CCRF-CEM leukemia
MOLT-4 leukemia = test system: MOLT-4 leukemia
SNB-19 CNS = test system: SNB-19 CNS
EKVX NSCLC = test system: EKVX NSCLC

SMILES	growth (HCT-15 colon)	growth (HT29 colon)	growth (U251 CNS)	growth (PC-3 prostate)	growth (SK-MEL-5 melanoma)	growth (UACC-62 melanoma)	growth (LOX IMVI melanoma)	growth (SK-MEL-28 melanoma)	growth (SK-MEL-2 melanoma)	growth (SN12C renal)	growth (UO-31 renal)	growth (TK-10 renal)	growth (ACHN renal)	growth (CAKI-1 renal)	growth (A498 renal)	growth (CCRF-CEM leukemia)	growth (MOLT-4 leukemia)	growth (SNB-19 CNS)	growth (EKVX NSCLC)
COc1ccc(C2=Nn3c(nnc3-n3nc(C)cc3C)SC2)cc1	17.1%	-17% (active)	15.5%	9.91% (active)	0.149% (active)	39.5%	26.9%	54.8%	16.8%	33.2%	45.8%	49%	35.6%	53.1%	-8.89% (active)	6.66% (active)	5.34% (active)	–	–
CCN1C(=O)N(CC)C2C1NN=c1s/c(=C\c3cccnc3)c(=O)n12 (stereo not drawn)	18.9%	8.17% (active)	19.1%	21.3%	–	30.7%	–	51.8%	51.5%	45.2%	46.8%	80.7%	42.9%	47.5%	–	14.1%	26.5%	29.2%	45.5%
COc1ccc(OC)c(C2OC(c3ccc4ccccc4c3O)=NN2C(C)=O)c1 (stereo not drawn)	62%	61.1%	83.3%	59.3%	–	69.1%	63.9%	78.6%	60.7%	80.6%	63.4%	80.7%	69.5%	87.6%	37.4%	69.2%	61.8%	81.1%	–
COc1ccc(S(=O)(=O)Nc2cc(/C=C\c3cc(OC)c(OC)c(OC)c3)cc(OC)c2OC)cc1	15%	2.32% (active)	5.4% (active)	6.4% (active)	-6.88% (active)	46%	21.5%	67.8%	18.3%	23.3%	–	64.9%	26.4%	22.9%	-11.5% (active)	13.7%	–	–	–
Cc1c(C(=O)/C=C/c2csc3ccccc23)[n+](=O)c2ccccc2n1[O-]	48.7%	28.3%	40.2%	47.1%	79.5%	70.5%	34.1%	–	95.3%	78.7%	36.8%	76.5%	85%	17%	118%	51.9%	81.8%	–	67.8%
CC(C)C(C(=O)NCCN1CCOCC1)N1C(=O)/C(=C/c2ccc(Br)cc2)SC1=S (stereo not drawn)	99.9%	109%	98%	90.1%	98.2%	87.8%	99%	96.9%	93.9%	93.8%	84.9%	121%	101%	97.9%	96.8%	97.8%	102%	–	104%
COc1ccc(C2=C(c3cc(OC)c(OC)c(OC)c3)C(=O)CC2)cc1	24.2%	-5.43% (active)	21.7%	38.3%	–	32.7%	19.6%	47.7%	–	26.4%	46.2%	60.6%	37.8%	53.5%	-4.31% (active)	–	17.4%	35.1%	40%
O=C1/C(=C/c2ccccc2)CN(C(=O)CCN2CCC(=NO)CC2)C/C1=C\c1ccccc1	-42.7% (active)	-81% (active)	-52.7% (active)	-7.51% (active)	-59.2% (active)	-59.7% (active)	-90.7% (active)	-27.4% (active)	55.2%	-18.6% (active)	-84% (active)	0.636% (active)	-11% (active)	-6.16% (active)	80%	-2.62% (active)	8.95% (active)	–	1.08% (active)
C=C1C(=O)O[C@H]2[C@H]1CC/C(Cn1cc(-c3cccc(Cl)c3)nn1)=C\CC[C@@]1(C)O[C@@H]21	-72.3% (active)	-56.3% (active)	-71.1% (active)	-59.1% (active)	–	–	-91.1% (active)	–	-40.8% (active)	-37.1% (active)	-95.4% (active)	-97.1% (active)	-89% (active)	-82.2% (active)	-26.2% (active)	-40.8% (active)	-18.6% (active)	37.9%	-18.4% (active)
O=C1/C(=C/c2ccc([N+](=O)[O-])cc2)CN(C(=O)CCN2CCC(=NO)CC2)C/C1=C\c1ccc([N+](=O)[O-])cc1	-68.4% (active)	-49.7% (active)	-56.8% (active)	-34.6% (active)	–	-52.2% (active)	-83.3% (active)	-30.6% (active)	2.76% (active)	-17.6% (active)	–	8.77% (active)	-59.2% (active)	-46.3% (active)	-3.11% (active)	-13.3% (active)	-7.02% (active)	-41.6% (active)	-31.9% (active)
CN1C(=O)N(C)C2C1NN=c1s/c(=C\C=C\c3ccccc3)c(=O)n12 (stereo not drawn)	32.4%	20.7%	63.7%	40.9%	–	43.6%	46.4%	–	61.6%	83.5%	70.3%	80%	63.8%	46.1%	–	53.8%	65.2%	57.9%	69.9%
CCCCCCCCCCCCNC(=O)[C@H]1CSC(c2ccsc2)N1 (stereo partly drawn)	-71.4% (active)	-74% (active)	-94.2% (active)	-88.9% (active)	36.5%	-93.5% (active)	-89.5% (active)	-88% (active)	-91% (active)	-87% (active)	-99.6% (active)	-91.6% (active)	-68.7% (active)	-13.7% (active)	106%	-43.2% (active)	-67.5% (active)	–	-84% (active)
Cc1ccc(S(=O)(=O)n2cc(C(=O)C(=O)Nc3ccncc3)c3ccccc32)cc1	24.9%	6.07% (active)	33.7%	55.1%	11.2%	32.4%	45.2%	52%	–	39.8%	43.1%	87.9%	52.3%	42.1%	74.1%	–	50.7%	–	55.8%
COc1ccc(-c2cnoc2-c2ccc(OC)cc2O)cc1	26.7%	24.1%	25.6%	53.2%	15.8%	28.9%	41.2%	45%	–	37.2%	74.5%	86.9%	57.4%	45.2%	7.36% (active)	–	44.2%	–	82.9%
O=c1[nH]c2ccc(Br)cc2c2c1C(c1ccc(Cl)cc1)c1c(ncn3nc(-c4ccco4)nc13)O2 (stereo not drawn)	64.9%	73%	80.8%	72.1%	67.4%	59.8%	76.7%	91.1%	89.1%	74.3%	35%	110%	65.4%	46.3%	59.6%	73.9%	88.1%	–	48.8%
O=C(NCCCNc1nccc(-n2ccc3cccnc32)n1)c1c(F)cccc1F	99.9%	104%	102%	96.8%	99.2%	97.6%	102%	111%	114%	99.4%	92%	116%	94.6%	86.3%	103%	101%	99.2%	–	93.4%
Fc1ccc(-c2nc(-c3nc4ncccc4[nH]3)cc3c2[nH]c2ccccc23)cc1F	54.7%	39.1%	81.9%	73.3%	28.3%	79.9%	48.5%	94%	83.1%	72.5%	41.9%	91.7%	83%	92.3%	88.4%	67.2%	49.8%	–	–
CC12CCCC(CC(=O)c3[nH]c4ccccc4c31)C2 (stereo not drawn)	26.6%	13.2%	24.9%	22.5%	–	37.4%	36.2%	–	30%	51.8%	51.4%	75.4%	52.6%	41.7%	-6.37% (active)	16.6%	29.5%	27.9%	42.1%
